Assay results published in the supplement of paper PMC6555819.

Tests used:
Experiment in all cases: PBM binding z-score (relative to random genomic background probes); higher = stronger binding; sequences stand for … in GC…GCGATTGACAGCGTAGAATGAAGG
[1] = test system: RARb homodimer (NR concentration 270 nM)
Outline: (§1)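 Custom Agilent 4×180K protein-binding microarrays carried double-stranded probes. Their 34-nt variable regions held direct-repeat seeds, single-nucleotide variants, half-site ablations and random human genomic background sequences. Arrays were incubated 1 h with ligand-free nuclear receptor dimers in PBS pH 7.4, 2% milk, 0.02% Triton X-100, 1 mM DTT, 0.2 mg/mL BSA and 0.4 mg/ml salmon testes DNA. Antibodies against each partner (one per run) detected binding, and scanned fluorescence was regression-normalized. Binding z-scores use random background probes as reference.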

[2] = test system: RARg:RXRa (NR concentration 270 nM, RXRa partner concentration 90 nM)
Outline: as §1

[3] = test system: RARg homodimer (NR concentration 270 nM)
Outline: as §1

[4] = test system: RXRa DBDmut IVT, anti-RXR (DBD mutation: RXRa K156A/R161A, NR concentration 90 nM)
Outline: as §1

[5] = test system: RXRa homodimer (NR concentration 180 nM)
Outline: as §1

[6] = test system: THRa:RXRa (NR concentration 90 nM, RXRa partner concentration 90 nM)
Outline: as §1

[7] = test system: THRa homodimer (NR concentration 90 nM)
Outline: as §1

[8] = test system: VDR homodimer (NR concentration 270 nM)
Outline: as §1

Sequence	PBM binding z-score [1]	PBM binding z-score [2]	PBM binding z-score [3]	PBM binding z-score [4]	PBM binding z-score [5]	PBM binding z-score [6]	PBM binding z-score [7]	PBM binding z-score [8]
CCTCCAAGGTCAGCAGGTCAGTGAAAGCGACGTG	4.97	6.12	6.45	2.04	4.21	3.74	2.14	1.55
ATCTCTAGGTAAAGTTCAGTTAAAGATCGATAGA	2.73	1.65	2.5	1.68	1.5	1.47	0.842	2.04
GCGACTGGGGCAAAGCAGGTGACCATAAGGTTGG	0.982	0.256	0.536	-0.884	0.188	2.88	-0.094	-0.886
ATATGTAGGTTAAGGGTCATTCCGGTTGGTTCGC	3.85	4.63	3.26	2.44	5.95	3.49	1.62	4.26
CCGACTGGGGCATAAGGGTACCATAAGCCAGCCC	0.3	0.401	0.239	-0.871	0.269	-0.0868	-0.457	-0.543
CCTAACGGGTCAAGGTTATAGCACGGGTGGTACG	3.19	4.47	4.4	0.639	4.35	2.8	0.625	1.37
CCTACCGGGCCACGAAAGGTCATTGATTCAGTGA	4.84	4.67	4.47	0.0824	4.98	4.19	1.46	2.22
ACTATTAGTTGAGACGAGGGCAACCGTTAGGTTG	1.22	0.448	0.848	0.599	0.373	2.62	0.14	0.969
ATCGAAAGGTCGACGAGGGGAGTATACACCGTTT	2.53	4.16	4.01	1.29	4.27	2.18	-0.0563	0.446
CCTACTGGGCCAAAAAGGTCATTGACGCCGATAA	4.4	4.59	4.36	0.774	4.9	3.02	0.658	2.4
TCTTGTAGATCATTAGAGGTTAAGAAAGTGCGCT	1.19	0.881	0.586	0.77	1.42	2.67	-0.124	0.446
TCTGCTAGGTCAAAGATGGTCAGCTAATCTGCTA	3.04	3.65	4.3	1.31	2.65	3.05	0.196	-0.234
TCATATAGGTCAACAGGTGAAAGTCCGTAAGTTA	4.07	6.14	6.02	2.48	5.39	2.94	0.969	1.41
CGAACGAGGGCATGAGTTGATAGCGAATGCCGAT	0.689	1.25	1.69	2.41	1.09	1.09	-0.229	1.5
GCGACTGGGGCATCAGCAGGTTTCCATAACTTAA	0.345	-0.102	-0.261	0.099	-0.0783	-0.0527	-0.144	0.168
TCTCGGAGGACACGAGGGTCAGAGCTTTCCAGAG	2.81	2.58	2.96	0.569	1.33	2.48	0.409	0.685
ATACCACGGTGATCGTGAGGTCGTTGATACTAAC	1.47	0.858	0.379	0.514	1.1	2.65	2.42	2.44
CCTCGGCGGACAACAGGAGGTCAGAGCTGCCAGA	2.88	2.16	2.04	-0.404	1.71	1.75	0.00224	0.257
CCTGCTAGGTCATTGTCAGCTAATCTACAGTATG	2.45	3.06	3.95	2.93	1.9	2.61	0.862	1.14

Sequence	PBM binding z-score [1]	PBM binding z-score [2]	PBM binding z-score [3]	PBM binding z-score [4]	PBM binding z-score [5]	PBM binding z-score [6]	PBM binding z-score [7]	PBM binding z-score [8]
ATCTCTAGGTAACAAAGTTCAGTGAATGCCGAAC	2.76	2.04	1.99	0.878	1.36	1.56	0.601	2.02
TGAATGATGTTATAAGATCAGGGAACGTTGCAAA	-0.648	0.116	0.244	-1.01	0.153	-0.185	-0.281	-0.22
CCTACTGGCCCAAAAAGGTCATTGATGCCGATAA	4.52	4.52	4.12	0.618	5.25	3.39	1.13	2.65
ACAGACAGATGAGTGAAGGTAACTCAGCTGGACG	-0.259	0.311	0.543	-0.223	0.367	0.16	-0.331	-0.0316
ATCTCTCGGTAAGACTCAGTTCAGTGAAGAACGC	1.05	0.265	0.481	0.833	0.224	0.746	1.17	2.06
ATATGTAGGTTTCATCCGGGTCATTCAGGCTATG	2.53	1.62	0.901	1.35	2.07	3.22	2.18	3.21
CAAACTAGGTCACCGGAAGGTCCAAGTCCGCATG	3.77	5.27	5.86	1.82	3.81	3.59	2.3	1.68
GCGACTGGGGCAAAGCAGGTTAGCATAAGGTTGG	0.654	0.256	0.429	-0.341	0.0651	2.28	-0.225	-0.542
ACTATTAGTTGAGATGAGGGCAACCGATAGGTTG	1.05	0.932	0.979	0.642	0.671	2.84	0.833	1.18
AATACAAGGTCACTAGGCCAGAGTAGGTACGAAT	4.18	5.73	6.29	3.29	5.53	3.95	2.4	2.75
ATCTCTAGGTAAAGATAGTTCAGTTAATGCAAAT	1.19	0.937	0.915	0.536	0.419	1.27	0.471	0.927
CCTACTGGGCCATTCAGAGGTCATTTATCATATG	3.73	3.91	2.73	1.47	3.27	3.12	1.45	4.04
CCTGCTGGGCCAAAAAGGTCATTGATGCCGATAA	4.32	4.6	4.17	0.818	4.91	3.12	0.279	2.58
CCGACTGGGGCAGAAAGGCTACCATACCATCCGG	0.243	-0.0591	-0.0697	-0.996	-0.122	-0.836	-0.539	-0.212
ATCTCTTGGTAAAGATAGTTCAGTGAATGCAAAT	1.23	0.592	0.734	0.404	0.246	0.575	0.156	0.713
CAAACTAGGTCACCGGAACGTCAAAGTCCGCATG	3.74	4.82	5.62	1.46	3.86	3.55	1.88	1.08
ACTAGCAGGCCAAGTTTTGGTCACTCAAACAAAG	0.74	0.448	0.546	-0.286	-0.0235	0.0291	-0.326	-0.447
CCTACTGGACCAAAAAGGTCATTGATGCCGATAA	4.26	4.54	4.04	1.08	5.04	3.33	1.43	3.2
TCTGCTAGGTCACCGATGGTCAGCTAATCTGCTA	3.6	4.74	5.73	0.891	3.28	3.48	1.23	-0.0284

Sequence	PBM binding z-score [1]	PBM binding z-score [2]	PBM binding z-score [3]	PBM binding z-score [4]	PBM binding z-score [5]	PBM binding z-score [6]	PBM binding z-score [7]	PBM binding z-score [8]
GGAATGAGGGCATTCGAGTTGATAGCATGGCGAT	0.662	1.15	1.22	3.43	0.995	3.3	0.191	3.8
CAGCCTAGGTCAGGTCCAGTATAGGAGGAACGTT	1.98	2.25	3.33	-0.0428	1.14	1.68	0.525	0.207
GCTAGTTGGTCAGTACAAGGTCACACACCGGTCG	4.39	4.09	3.66	0.602	3.47	4.02	4	2.53
TCTGCCAGGTCAGTTGGTCAGCTAACGAGCTGCC	2.77	2.86	3.55	0.569	1.12	2.11	0.521	-0.514
TCTTGTAGATCAATAGCGGTTAAGAAAGTGCGCT	-0.0533	0.105	-0.0407	0.457	0.288	0.011	-0.478	0.0262
CCTGCTAGGTCATGGTCAGCTTATCTACAGTATG	3.15	3.67	4.7	1.86	3.01	2.97	1.52	0.201
CCTATTAGTTGACCATAAGGGCAACCGTAGCTCG	1.93	1.09	1.25	0.707	0.63	1.92	1.29	0.902
AATACAGTGTCATCGTAGGCCAGAGTACGCACAG	0.72	0.907	1.24	0.561	0.84	1.81	-0.754	0.395
TCGATTAGGTTAGTCGGGGCATTCAGCCAACATA	0.609	0.149	0.141	1.32	0.147	1.4	0.446	0.465
CCTAATGGGCCAAGGTCATTGATCAGTCAAAGCA	3.46	3.94	3.82	1.91	3.73	3.4	2.52	3.34
TCTAGTTGGTCAAAGGTCACACAGTCGAAATGCG	5.27	7.05	6.38	1.73	8.22	4.12	2.06	2.98
CCTACTGGCCCAAGGTCATTGATCAGTCAAAGCA	3.58	3.48	2.65	1.58	3.16	3.57	2.81	2.79
ACTATTAGATGACTTAGGGCAACCGATACGACGC	1	0.918	1.25	0.754	0.767	1.04	0.469	0.377
TCATATAGGTAAAGGTGATAGTCGAACGATATGA	0.45	0.866	0.944	0.699	1.19	0.353	-0.589	-0.591
TGTCAAAGTTCAAAGGTAAGGTAAGTATCCACAC	3.83	6.22	6.55	4.48	7.16	3.5	0.924	4.14
TCATATAGGTAATACAGGTGAAACTCGGCATCTA	0.77	0.826	0.818	1.45	1.1	1.23	0.391	0.169
CGAACTAGGTCATTCACAGGACAGTGAATAGTAA	2.81	4.97	4.43	2.48	2.55	2.91	0.979	1.29
CCTACTAGTTGACCATAAGGGCAACCGAAGCTCG	1.92	0.922	0.714	0.0414	0.509	1.75	1.28	0.643
